Experiment [1] is described as follows: APR_HepG2_CellLoss_72hr: Apredica 72-hour HepG2 Assay for Cell Loss (AID 2282915). As to conditions: high-content imaging. The gist of the method:
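HepG2 cells exposed 72 h to compound at 0.39–200 uM (10 concentrations, duplicate) in 0.5% DMSO. Fixed with 3.7% formaldehyde and Hoechst 33342-stained. Imaged at 20x; nuclear count gives cell number, fitted bidirectionally versus DMSO.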

Experiment [2] in a line: APR_HepG2_P-H2AX_72hr: Apredica 72-hour HepG2 Assay for H2AX Phosphorylation (AID 2282916).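 Also: phospho-histone H2A.x immunostain intensity per cell marking DNA damage.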 As to conditions: imaging, actives raise or lower the signal. The method in brief: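 Following 72 hr treatment with 0.39–200 uM compound, HepG2 cells were formaldehyde-fixed, permeabilized and stained for phospho-H2A.x; signal was measured by high-content imaging and fitted bidirectionally against DMSO controls.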

Experiment [3] can be described thus: APR_HepG2_MitoMembPot_72hr: Apredica 72-hour HepG2 Assay for Mitochondrial Membrane Potential (AID 2282917). The note with it: imaging, actives raise or lower the signal. The gist of the method:
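HepG2 cells dosed 72 hr with compound at 0.39–200 uM in duplicate, 0.5% v/v DMSO final. Mitochondria stained with 250 nM MitoTracker Red CMXRos for 30 min before formaldehyde fixation, imaged by high-content fluorescence; bidirectional fit versus DMSO.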

The nature of experiment [4]: APR_HepG2_MitoticArrest_72hr: Apredica 72-hour HepG2 Assay for Mitotic Arrest (AID 2282918). As to conditions: high-content imaging, actives raise or lower the signal. The method in brief: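 High-content imaging of fixed human HepG2 cells after 72 h compound exposure (0.39–200 uM, duplicates, 0.5% DMSO); mitotic arrest scored from phospho-histone H3 and nuclear Hoechst staining relative to DMSO.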

Experiment [5] in a line: APR_HepG2_MicrotubuleCSK_72hr: Apredica 72-hour HepG2 Assay for Microtubule CSK Stabilty (AID 2282919). As to conditions: HepG2 microtubule cytoskeleton, high-content imaging, actives raise or lower the signal. The method in brief:
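HepG2 cells were exposed 72 hr to compound at 0.39–200 uM in duplicate (0.5% DMSO final), then fixed and permeabilized. Alpha-tubulin immunofluorescence was imaged by high-content microscopy, with bidirectional fitting against DMSO and taxol as positive control.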

Experiment [6] can be described thus: APR_HepG2_P-H2AX_24hr: Apredica 24-hour HepG2 Assay for H2AX Phosphorylation (AID 2282920). As to conditions: high-content imaging, actives raise or lower the signal. The method in brief: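 High-content imaging of phospho-histone H2A.x immunofluorescence, nuclei counterstained with Hoechst 33342, in fixed HepG2 cells. Compounds ran 0.39–200 uM in duplicate for 24 h, final DMSO 0.5%. Signal change fitted both directions against DMSO.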

The nature of experiment [7]: APR_HepG2_StressKinase_72hr: Apredica 72-hour HepG2 Assay for Stress Kinase (AID 2282921). The note with it: HepG2 stress kinase (phospho-c-Jun) imaging, actives raise or lower the signal. The method in brief: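 Fluorescence intensity of Cy3-tagged anti-phospho-c-Jun antibody, quantified per cell from Hoechst-defined nuclei across six images per well, served as the read-out following 72 h exposure (0.39–200 uM, 0.5% v/v DMSO).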

A short description of experiment [8]: APR_HepG2_StressKinase_24hr: Apredica 24-hour HepG2 Assay for Stress Kinase (AID 2282922). The note with it: HepG2 stress kinase (phospho-c-Jun) imaging, actives raise or lower the signal. The method in brief:
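HepG2 cells exposed 24 h to 0.39–200 uM compound in duplicate (0.5% v/v DMSO final). Cells fixed in 3.7% formaldehyde, permeabilized and immunostained for phospho-c-Jun; read by high-content fluorescence imaging, fitted bidirectionally against DMSO.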

The nature of experiment [9]: APR_HepG2_p53Act_72hr: Apredica 72-hour HepG2 Assay for p53 Activation (AID 2282923).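 Also: average cellular p53 protein immunofluorescence intensity in HepG2 cells.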 As to conditions: high-content imaging, actives raise or lower the signal. The gist of the method: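 HepG2 monolayers receive test compounds in duplicate at ten concentrations (0.39 through 200 uM) for 72 hr. They are then formaldehyde-fixed, antibody-labelled for p53, Hoechst-stained and imaged, with activity fitted bidirectionally versus DMSO.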

The nature of experiment [10]: APR_HepG2_MitoMass_72hr: Apredica 72-hour HepG2 Assay for Mitochondrial Mass (AID 2282924).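 Also: MitoTracker Red CMXRos stain intensity per cell imaged as mitochondrial mass.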 The note with it: high-content imaging, actives raise or lower the signal. The method in brief:
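HepG2 cells dosed 72 hr at 0.39–200 uM (0.5% DMSO), in duplicate. MitoTracker Red CMXRos 250 nM loaded 30 min before formaldehyde fixation; high-content fluorescence imaging, bidirectional fit versus DMSO.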

The nature of experiment [11]: APR_HepG2_NuclearSize_72hr: Apredica 72-hour HepG2 Assay for Nuclear Size (AID 2282925). The note with it: high-content imaging, actives raise or lower the signal. The method in brief: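 HepG2 cells dosed 72 h at 0.39–200 uM (10 concentrations, duplicate) in 0.5% v/v DMSO final. Fixed, Hoechst 33342-stained nuclei imaged; nuclear diameter measured by automated image analysis. Bidirectional fit versus DMSO.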

A short description of experiment [12]: ATG_CRE_CIS: Attagene CIS-FACTORIAL HepG2 Assay for human cAMP Responsive Element (CRE) binding protein 3 (AID 2282926). As to conditions: HepG2 CRE cis-reporter, Attagene multiplexed mRNA; actives raise or lower the signal. The method in brief:
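Multiplexed transcription-unit reporters transfected into HepG2; 24 h dosing; RT-PCR/capillary electrophoresis fluorescence read-out; bidirectional fit vs DMSO.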

Experiment [13] addresses CCAAT/enhancer-binding protein beta (Homo sapiens) (UniProt P17676). As to the kind of experiment: ATG_C_EBP_CIS: Attagene CIS-FACTORIAL HepG2 Assay for human CCAAT/Enhancer Binding Protein (C/EBP) beta (AID 2282927). The note with it: HepG2 Attagene cis-factorial transcription factor reporter; actives raise or lower the signal. The method in brief: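 HepG2 transiently transfected with multiplexed reporter units under cis-regulatory promoters reporting endogenous C/EBPb activity. After 24 h exposure, reporter mRNA assayed by RT-PCR, fluorescent labelling, HpaI digestion and capillary electrophoresis; bidirectional fitting versus DMSO.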

Experiment [14] is described as follows: ATG_CMV_CIS: Attagene CIS-FACTORIAL HepG2 Assay for human CMV (Internal Marker) (AID 2282928).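 Also: endpoint acts as a background internal control marker rather than a target.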 As to conditions: HepG2 CMV promoter reporter, transcription factor profiling; actives raise or lower the signal. The gist of the method:
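CMV internal-marker background readout in transiently transfected HepG2 cells bearing cis-regulated reporter units. Reporter mRNA is measured 24 h after dosing by RT-PCR and capillary electrophoresis, with bidirectional fitting against DMSO.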

The nature of experiment [15]: ATG_DR4_LXR_CIS: Attagene CIS-FACTORIAL HepG2 Assay for human Liver X Receptor (LXR), DR4 submotif (AID 2282929). As to conditions: HepG2 Attagene DR4 cis-reporter, mRNA transcription; actives raise or lower the signal. The gist of the method:
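The endpoint is DR4-element-driven reporter transcripts after 24 h chemical exposure of transfected HepG2 cells. These were measured via RT-PCR and capillary electrophoresis, and gain or loss of signal was fitted relative to DMSO controls.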

In experiment [16] the target is Aryl hydrocarbon receptor (Homo sapiens) (UniProt P35869). As to the kind of experiment: ATG_Ahr_CIS: Attagene CIS-FACTORIAL HepG2 Assay for human Aryl Hydrocarbon Receptor (Ahr) (AID 2282930). The note with it: HepG2 AhR cis-factorial reporter transcription; actives raise or lower the signal. The gist of the method: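 HepG2 cells transiently transfected with cis-element-driven multiplexed reporter units; endogenous AhR activity read as reporter mRNA 24 h after dosing, via RT-PCR, 6-FAM labelling, HpaI digestion and capillary electrophoresis. Bidirectional fit relative to DMSO.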
Aryl hydrocarbon receptor (Homo sapiens), sequence (P35869 whole entry, looked up): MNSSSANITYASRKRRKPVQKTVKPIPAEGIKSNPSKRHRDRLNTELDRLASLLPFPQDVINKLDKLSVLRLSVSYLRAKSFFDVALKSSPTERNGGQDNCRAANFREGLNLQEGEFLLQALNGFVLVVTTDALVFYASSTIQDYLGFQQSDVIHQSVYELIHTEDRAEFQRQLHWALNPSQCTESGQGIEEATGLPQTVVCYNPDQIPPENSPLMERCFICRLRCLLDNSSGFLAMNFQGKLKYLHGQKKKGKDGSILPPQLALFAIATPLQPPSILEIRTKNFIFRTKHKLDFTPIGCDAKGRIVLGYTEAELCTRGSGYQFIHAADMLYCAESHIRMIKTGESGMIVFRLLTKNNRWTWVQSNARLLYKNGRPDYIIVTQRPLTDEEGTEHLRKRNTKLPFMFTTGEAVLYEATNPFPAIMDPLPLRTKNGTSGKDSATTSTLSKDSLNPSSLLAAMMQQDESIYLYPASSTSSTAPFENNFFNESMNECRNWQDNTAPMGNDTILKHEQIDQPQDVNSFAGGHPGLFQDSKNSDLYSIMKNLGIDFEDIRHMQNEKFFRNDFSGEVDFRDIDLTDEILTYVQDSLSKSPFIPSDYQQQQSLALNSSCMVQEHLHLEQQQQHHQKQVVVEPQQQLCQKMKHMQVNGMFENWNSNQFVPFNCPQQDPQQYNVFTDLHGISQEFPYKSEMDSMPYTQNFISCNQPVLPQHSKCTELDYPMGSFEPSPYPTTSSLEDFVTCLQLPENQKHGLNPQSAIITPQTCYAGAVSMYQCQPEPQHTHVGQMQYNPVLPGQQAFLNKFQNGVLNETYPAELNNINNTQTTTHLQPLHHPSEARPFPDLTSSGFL

Experiment [17] can be described thus: ATG_AP_1_CIS: Attagene CIS-FACTORIAL HepG2 Assay for human Activator Protein 1 (AP-1) (AID 2282931). As to conditions: HepG2 Attagene cis-factorial AP-1 reporter mRNA; actives raise or lower the signal. The gist of the method: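 Readout is reporter transcript level from endogenous transcription factor activity, quantified by RT-PCR with fluorescent primer extension and capillary electrophoresis. Transiently transfected HepG2 cells, 24 h exposure. Curves fitted both directions versus DMSO.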

The nature of experiment [18]: ATG_AP_2_CIS: Attagene CIS-FACTORIAL HepG2 Assay for human Activator Protein 2 (AP-2) (AID 2282932). The note with it: HepG2 AP-2 cis-reporter, Attagene transcription factor profiling; actives raise or lower the signal. The method in brief:
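Multiplexed mRNA reporter assay in HepG2: cis-regulated units report endogenous factor activity after 24 h treatment. Fluorescence from capillary electrophoresis of RT-PCR products gives the signal, with DMSO as baseline.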

Experiment [19] deals with Retinoic acid receptor alpha (Homo sapiens) (UniProt P10276). Nature of the experiment: ATG_DR5_RAR_CIS: Attagene CIS-FACTORIAL HepG2 Assay for human Retinoic Acid Receptor Alpha (RARE), DR5 submotif (AID 2282934).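 As to AC50: reporter responds to endogenous RAR alpha beta and gamma in HepG2 not RARA alone.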 The note with it: HepG2 Attagene cis-factorial RARE DR5 reporter, mRNA; actives raise or lower the signal. The method in brief: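 HepG2 cells transiently transfected with multiplexed reporter units; DR5 cis-element drives reporter through endogenous transcription factors. After 24 h dosing, reporter mRNA quantified by RT-PCR, fluorescent labeling, HpaI digestion and capillary electrophoresis; bidirectional fitting versus DMSO.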
Retinoic acid receptor alpha (Homo sapiens), sequence (P10276 whole entry, looked up): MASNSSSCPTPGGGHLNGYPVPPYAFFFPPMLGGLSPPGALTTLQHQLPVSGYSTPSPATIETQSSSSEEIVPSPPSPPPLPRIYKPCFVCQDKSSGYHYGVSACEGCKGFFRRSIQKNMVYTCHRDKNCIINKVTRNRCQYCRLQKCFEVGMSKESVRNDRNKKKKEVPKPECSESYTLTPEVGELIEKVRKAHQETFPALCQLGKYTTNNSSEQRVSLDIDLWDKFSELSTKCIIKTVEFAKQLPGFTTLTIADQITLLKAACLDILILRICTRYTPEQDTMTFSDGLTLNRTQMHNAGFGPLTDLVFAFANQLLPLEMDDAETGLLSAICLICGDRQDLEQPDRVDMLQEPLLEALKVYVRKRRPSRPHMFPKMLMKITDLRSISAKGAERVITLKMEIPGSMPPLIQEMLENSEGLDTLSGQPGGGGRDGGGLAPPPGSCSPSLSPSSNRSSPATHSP

Experiment [20] is described as follows: ATG_BRE_CIS: Attagene CIS-FACTORIAL HepG2 Assay for human Bone Morphogenetic Protein (BMP) Response Element (BRE) (AID 2282933). The note with it: HepG2 BMP response element reporter, Attagene transcription factor profiling; actives raise or lower the signal. The method in brief:
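After a 24 h chemical treatment, transiently transfected HepG2 cells were lysed for RNA; reporter transcripts were quantified by fluorescent RT-PCR and capillary electrophoresis, normalised to DMSO.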

SMILES strings stand for the structures. Active and inactive are the calls of the source. The calls were made as follows: active = hit-call score of the fitted dose curve at least 0.9, where 1 is the maximum; inactive = score below 0.9.

CCAAT/enhancer-binding protein beta (Homo sapiens), sequence (P17676 whole entry, looked up): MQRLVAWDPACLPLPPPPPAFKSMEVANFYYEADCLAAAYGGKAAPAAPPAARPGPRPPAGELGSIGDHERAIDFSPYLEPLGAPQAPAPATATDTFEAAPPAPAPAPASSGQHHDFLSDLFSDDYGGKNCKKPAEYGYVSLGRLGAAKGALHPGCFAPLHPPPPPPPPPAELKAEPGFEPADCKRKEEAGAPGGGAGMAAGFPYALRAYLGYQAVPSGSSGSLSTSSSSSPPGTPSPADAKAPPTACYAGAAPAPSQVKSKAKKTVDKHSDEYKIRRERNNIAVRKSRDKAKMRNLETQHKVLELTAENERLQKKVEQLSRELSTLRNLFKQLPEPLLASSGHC

Regarding `CC(=O)Oc1ccccc1C(=O)O`, the result in [1], in experiment [2], in experiment [3], in experiment [4], in [5] and in experiment [6] was inactive. In addition, the result in experiment [7], in [8], in [9], in experiment [10], in experiment [11] and in [12] was inactive. Moreover, the result in experiment [13], in experiment [14], in experiment [15], in experiment [16], in [18] and in experiment [19] was inactive. Further, the AC50 in experiment [17] was 61.1 µM (active).
For the compound `Cc1nc(C)nc(N2C[C@@H](C)N(c3ccnc([C@@H](C)O)n3)[C@@H](C)C2)n1`, the compound was called inactive in experiment [1], in [2], in experiment [3], in experiment [4], in experiment [5] and in [6]. For the same compound, the result in experiment [7], in experiment [8], in experiment [9], in experiment [10], in [11] and in experiment [12] was inactive. In addition, the outcome in experiment [13], in experiment [14], in [15] and in [16] was inactive. In [17], the AC50 is 23.1 µM (active).
Turning to `COCCOCCOC`, the outcome in experiment [1], in experiment [2], in experiment [3], in experiment [4], in experiment [5] and in [6] was inactive. Further, the call in experiment [7], in experiment [8], in experiment [9], in experiment [10], in experiment [11] and in experiment [12] was inactive. In addition, the outcome in [13], in experiment [14], in experiment [15], in [16], in [17] and in experiment [20] was inactive.
Consider `C[C@]12C=CC(=O)C=C1CC[C@@H]1[C@@H]2C(=O)C[C@@]2(C)[C@H]1CC[C@]2(O)C(=O)CO`, for which the outcome in experiment [1], in experiment [2], in experiment [3], in experiment [4], in [5] and in [6] was inactive. In addition, the result in [7], in [8], in experiment [9], in [10], in [11] and in [12] was inactive. In addition, the outcome in experiment [13], in experiment [14], in [15], in experiment [16], in experiment [17] and in [18] was inactive. The call in experiment [20] was inactive.
Turning to `Cc1ccc(C)c(O)c1C`, the AC50 is 12.4 µM (active) in experiment [1], 13.4 µM (active) in experiment [4], 16.9 µM (active) in [9] and 9.74 µM (active) in experiment [10]. The outcome in experiment [2], in experiment [3], in experiment [5], in experiment [6], in [7] and in [8] was inactive. Moreover, the compound was classed as inactive in experiment [11], in experiment [12], in [13], in experiment [14], in experiment [15] and in experiment [16]. The outcome in experiment [17], in experiment [18] and in [20] was inactive.
Turning to `CC(C)(C)c1cc(O)c(C(C)(C)C)cc1O`, the AC50 in experiment [1] is 51.6 µM (active); in experiment [2], 36 µM (active); in [3] it was 104 µM (active); in experiment [4] it was 11.8 µM (active); in [6] it was 79.4 µM (active); in [8], 93.1 µM (active). The AC50 in [9] is 12.5 µM (active); in [11], 26 µM (active); in experiment [12], 23 µM (active); in [13] it was 89.1 µM (active); in experiment [14], 30.2 µM (active); in experiment [15], 29.5 µM (active). In addition, the half-maximal activity concentration (AC50) in [17] was 31 µM (active); in experiment [19] it was 57.1 µM (active). Also, the outcome in experiment [5], in experiment [7], in experiment [10], in experiment [16] and in [18] was inactive.
Take `COc1ccc(C)cc1N`: the compound was called inactive in experiment [1], in experiment [2], in [3], in experiment [4], in experiment [5] and in experiment [6]. Further, the compound was classed as inactive in experiment [7], in experiment [8], in experiment [9], in experiment [10], in experiment [11] and in experiment [12]. In addition, the outcome in experiment [13], in [14], in experiment [15], in experiment [17], in [20] and in [19] was inactive. In experiment [16], the AC50 was 100 µM (active).

These data come from PubChem BioAssay (EPA / NIEHS).
